From PubChem BioAssay
The entries come from a sample that favours hits as a whole.
D1 mod: D1 CRE-luciferase signal change, two-sided – cell-based, HEK293 D1, dopamine EC30, D1 allosteric modulator project, primary screen. D(1A) dopamine receptor (Homo sapiens), P21728. B-score at 10 µM. 58,000 compounds, 5.9% hits. dopamine EC30 potentiation; actives deviate in either direction. AID 641, 2007;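 active = luminescence count or its row- and column-corrected plate score outside the 99.7% band of the plate's sample wells, on either side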
DAT uptake mod: changed hDAT dopamine uptake under cocaine IC80, either direction, primary screen, cocaine antagonist project, cell-based, LLC-PK1 hDAT, [14C]-dopamine uptake, MLSMR | 110,000 compounds, 1.3% hits | B-score at 10 µM | LLC-PK1 hDAT cells, [14C]-dopamine uptake with cocaine IC80; actives deviate in either direction | AID 449768, 2010;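 active = Z score or B-score, a plate-position-corrected score, falls beyond the plate's 99.7% confidence bounds, in either direction; inactive = both scores lie inside the 99.7% bounds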;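 note: scored against the spread of the other compound wells on the same plate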
Target sequence (Q01959 whole entry, looked up): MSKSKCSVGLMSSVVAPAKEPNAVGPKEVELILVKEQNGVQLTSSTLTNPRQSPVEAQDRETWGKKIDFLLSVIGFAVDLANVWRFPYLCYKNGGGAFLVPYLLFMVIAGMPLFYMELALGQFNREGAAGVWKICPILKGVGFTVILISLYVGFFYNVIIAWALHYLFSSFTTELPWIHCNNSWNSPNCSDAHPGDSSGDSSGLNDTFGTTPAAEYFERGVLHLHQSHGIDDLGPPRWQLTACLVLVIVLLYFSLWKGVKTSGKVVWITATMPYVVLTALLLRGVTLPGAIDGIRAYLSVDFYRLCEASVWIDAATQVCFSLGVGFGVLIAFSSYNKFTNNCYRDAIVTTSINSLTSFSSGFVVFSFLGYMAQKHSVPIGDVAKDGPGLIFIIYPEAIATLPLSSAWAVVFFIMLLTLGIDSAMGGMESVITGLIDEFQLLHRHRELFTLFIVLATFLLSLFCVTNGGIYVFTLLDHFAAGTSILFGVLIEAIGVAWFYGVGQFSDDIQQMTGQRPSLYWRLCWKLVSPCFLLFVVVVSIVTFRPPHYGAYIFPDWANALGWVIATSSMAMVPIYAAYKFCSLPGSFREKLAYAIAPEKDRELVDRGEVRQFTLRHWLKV
BAP1 block: inhibitors of BAP1 deubiquitinase, primary screen, biochemical, Ub-AMC fluorescence, kinetic; recombinant BAP1, Ub-AMC hydrolysis fluorescence kinetic; active compounds read low; Ubiquitin carboxyl-terminal hydrolase BAP1 (Homo sapiens), Q92560; calls only at 20 µM; 72,000 compounds, 0.48% hits;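 active = activity remaining at or below 50% of control, provided the compound also passes the data quality filters; inactive = the rest, including low values that fail the filters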;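 note: 100% = DMSO wells rate and 0% = substrate alone blank rate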
* = called active by the depositor; i = inactive; / = no result shown.

SMILES	D1 mod	DAT uptake mod	BAP1 block
COc1ccc(O)c(-c2c(-c3ccc(Cl)cc3)n[nH]c2C)c1	-0.587	3.72*	i
Cc1ccccc1Cn1cnc2c(cnn2C(C)(C)C)c1=O	2.1	0.33	i
Cc1ccc2nc(NCCCO)nc(-c3ccccc3)c2c1	/	3.06*	/
CC(C)c1ccc(-c2nc(N3CCCC3)nc3n[nH]c(N)c23)cc1	0.0499	0.418	/
CCCc1cc(=O)[nH]c(SCC(=O)N(CC(C)C)C2CCS(=O)(=O)C2)n1 (stereo not drawn)	-0.204	3.07*	i
Cc1ccc(NC(=O)c2cc(N3CCOCC3)nc3ccccc23)cc1	/	0.018	i
O=c1cc(CSc2ccc(S(=O)(=O)N3CCCCC3)cn2)nc2sccn12	-4.52*	0.157	i
CC(=O)Nc1sc(NC(=O)c2ccc(C)cc2)nc1-c1cccs1	/	-2.74*	/
O=[N+]([O-])c1ccccc1N1CCN(c2ccc([N+](=O)[O-])c3cccnc23)CC1	/	/	i
COc1ccc(NC(=O)CCOc2ccccc2)cc1	/	0.436	/
Cc1cc(=O)[nH]c(SCCOc2ccccc2)n1	/	/	i
COc1ccc(CNC(=O)c2nn3c(c2Br)NC(c2cccs2)CC3C(F)(F)F)cc1 (stereo not drawn)	/	/	i
O=C(COc1ccc(-n2cnnn2)cc1)NC1CCCCC1	-0.332	1.63	i
CCOc1ccc(NC(=O)N(CCN2CCOCC2)Cc2ccc3c(c2)CCCN3CC)cc1	1.37	2.09	i
COc1ccc(Cl)cc1-c1nc(-c2ccc(NC(=O)c3ccncc3)cc2)no1	1.32	-0.475	i
CCC1(C)Cc2c(sc3nc(SCC(=O)O)n(-c4ccccc4)c(=O)c23)CO1 (stereo not drawn)	/	/	i
CC(C)=CC(=O)Nc1ccc2c(c1)OCO2	-5.23*	-0.121	i
Cc1nc2ccccn2c1-c1csc(NCc2ccco2)n1	-3.28*	-0.421	i
CCOc1cc2c(C#N)c(N(CC)CC)nc(N)c2c(N)n1	/	-0.452	/
OCCn1c(-c2ccc3c(c2)OCO3)csc1=Nc1ccccc1	-3.38*	0.411	i
CCCN1C=CC(=C2C(=O)c3ccccc3C2=O)C=C1	-5.69*	1.29	i
O=C1c2ccccc2C(Nc2ccc(S(=O)(=O)N3CCCCCC3)cc2)N1c1ccccn1 (stereo not drawn)	/	-1.98	/
CCOC(=O)C(=CNc1cccc(C)c1C)C(=O)OCC	/	6.07*	/
Cc1c(N=Cc2nn(-c3ccccc3)cc2-c2ccccc2)c(=O)n(-c2ccccc2)n1C	/	/	i
CCOC(=O)c1ccc(NC(=O)c2ccccc2CCc2ccccc2)cc1	/	/	i
SMILES	D1 mod	DAT uptake mod	BAP1 block
O=C(c1ccco1)N(Cc1ccc([N+](=O)[O-])cc1)c1ccc(Br)cc1	/	2.85*	/
Cc1cc2nc(Nc3nc(-c4ccccc4)cc(=O)[nH]3)nc(C)c2cc1C	/	/	i
CCOc1cccc(C(=O)Nc2ccccc2N2CCN(C(=O)C(C)C)CC2)c1	-0.284	-9.07*	i
CCN(CC)C(=O)/C(=C\c1ccc(Br)cc1)NC(=O)c1ccccc1OC	/	14.6*	/
CCCc1ccc(-c2ccc(C(=O)Nc3ccc(C)cc3C)cc2)nc1	/	/	i
COc1c(C)cc(Br)cc1C(=O)Nc1ccc(N2CCN(S(C)(=O)=O)CC2)cc1	/	-0.606	i
C/C=C(\C)CN1CCc2cc(OC)c(OC)cc2C1	-1.13	-0.0494	i
O=C1C2Sc3[nH]c(=O)sc3C(c3ccccc3)C2C(=O)N1c1ccccc1 (stereo not drawn)	/	1.66	/
Cc1ccc(C(=O)Nc2ccc(C)cc2Br)cc1	/	/	i
Cc1ccc(C)c(Cn2cnc3c(cnn3C(C)(C)C)c2=O)c1	-2.58*	-0.028	i
CSc1nc(N)nc(SCC(=O)Nc2ccc(Cl)cc2)c1C#N	/	0.265	/
CCCCN(CC)Cc1ccc(CNC(=O)Nc2ccc(F)cc2)o1	/	-5.48*	/
O=C1NC(=S)N(c2ccccc2)C(=O)C1C(c1ccc([N+](=O)[O-])cc1)C1C(=O)NC(=S)N(c2ccccc2)C1=O (stereo not drawn)	/	/	i
CCN(CC)CCn1c(=N)n(CC(=O)OC)c2ccccc21	/	/	i
O=C(Nc1nc2ccccc2n1CCOc1ccccc1)c1ccco1	0.0327	2.28*	i
COc1ccc(C2(CNC(=O)c3ccccc3[N+](=O)[O-])CCCC2)cc1OC	/	/	i
